TDP1 cell CPT: qHTS for Inhibitors of human tyrosyl-DNA phosphodiesterase 1 (TDP1): qHTS in cells in presence of CPT; chicken DT40 Tdp1-/-;hTDP1 cells + 20 nM CPT, ATP luminescence, 48 h; Potency, µM (titrated, usually from 46.2 µM), usual class: inhibitors; 420,000 tested, 12% active; also: nearly all actives have a fitted effect of over 55% in size
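Chicken DT40 Tdp1-/- cells complemented with human TDP1, 400 cells/well, exposed to compounds plus 20 nM camptothecin for at least 48 h at 37 C; viability read as ATP content by CellTiter-Glo luminescence.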
HT1080 IDH1KD tx: qHTS for induction of synthetic lethality in tumor cells producing 2HG: qHTS for the HT-1080-IDH1KD cell line. Potency, µM (highest dose often 46.1 µM), most hits filed as cytotoxic. HT-1080 IDH1 knockdown viability, ATP luminescence, 48 h. 360,000 tested, 2% active
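IDH1KD HT-1080 cells, 750/well, RPMI + 5% FBS; compound pinned after 2 h settling; 48 h, 37 °C; CellTiter-Glo luminescence; % activity normalised to DMSO and no-cell wells; curves fitted, classed by r2 and efficacy.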
HT1080-NT tox: qHTS for induction of synthetic lethality in tumor cells producing 2HG: qHTS for the HT-1080-NT fibrosarcoma cell line; HT-1080-NT fibrosarcoma viability, CellTiter-Glo ATP luminescence, 48 h; Potency, µM (doses to about 46.1 µM), most hits filed as cytotoxic; 360,000 tested, 1.6% active;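 also: NT is the 2HG producing partner of a matched IDH1 knockdown line; nearly all actives have a fitted effect of over 55% in size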
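A 48-hour cytotoxicity screen used HT-1080-NT cells plated 2 hours before compound delivery. ATP-based CellTiter-Glo luminescence measured viability, normalized to DMSO and no-cell controls.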
IL-1B inflam inh: qHTS for Inhibitors of Inflammasome Signaling: IL-1-beta AlphaLISA Primary Screen | THP-1 LPS/ATP IL-1B secretion, AlphaLISA, 16 h; stronger effect = lower value | activity change, % at 57.5 µM | 360,000 tested, 4.7% active | AID 743279, 2014; in the data active = activity change below about -50%; inconclusive = mostly about -30% to -49%
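THP-1 cells pretreated 1 hr with compounds (up to 57.5 uM final), then stimulated with LPS (250 ng/mL final) plus ATP (1.25 mM final); secreted IL-1B measured by AlphaLISA after 16 hr, decreased signal indicating inhibition.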
ELG1 repair inh: qHTS screen for small molecules that inhibit ELG1-dependent DNA repair in human embryonic kidney (HEK293T) cells expressing luciferase-tagged ELG1 | HEK293T ELG1-luciferase reporter, luminescence, 16 h; DNA damage induced by 5-fluorouridine | Potency, µM (titrated, usually from 46.1 µM), most hits filed as inhibitors | 330,000 tested, 2.3% active; also: nearly all actives have a fitted effect of over 55% in size
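DMSO vehicle served as the neutral condition. Each well held 2,000 cells given 5-fluorouridine plus compound; after 16 hr at 37 °C/5% CO2, ONE-Glo was added and luciferase measured 30 min later.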
TDP1 cell noCPT: qHTS for Inhibitors of human tyrosyl-DNA phosphodiesterase 1 (TDP1): qHTS in cells in absence of CPT; Potency, µM (series often up to 46.2 µM), usual class: inhibitors; 420,000 tested, 15% active; AID 686978, 2013; DT40 Tdp1-/- hTDP1 cells, no CPT, ATP luminescence, 48 h; also: nearly all actives have a fitted effect of over 55% in size
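Luminescent ATP content (CellTiter-Glo) served as the growth readout. Knockout chicken DT40 cells expressing human TDP1 were exposed to compounds without camptothecin for a minimum 48 hr at 37 °C.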
Each line names hits and unclear results; the compound was inactive in the other large screens; ! = repeats disagree. Compounds with a hit are over-represented: about 19% of the library has one in this group of screens. Unless noted, calls follow the shape of the dose curve; as a rule, active = well fitted curve in the direction sought with a large enough effect; inconclusive = small, poorly fitted or top-dose-only effect, or another doubt; inactive = no such curve, though single readings can be large; an effect the other way counts as inactive or inconclusive.

Cc1[nH]c(C)c(S(=O)(=O)NCC(C)c2ccccc2)c1C(=O)N1CCCCC1 (stereo not given)	none
Cc1oc(-c2ccccc2Cl)nc1CS(=O)(=O)CC(=O)N1CCOCC1	none
CCN(CC)C(=O)[C@H]1C[C@H](CC(=O)NCc2ccc(OC)c(OC)c2)C(=O)N2CCc3c([nH]c4ccc(Cl)cc34)[C@]12C	TDP1 cell CPT inconclusive, HT1080 IDH1KD tx inconclusive, HT1080-NT tox inconclusive, ELG1 repair inh inconclusive, TDP1 cell noCPT 23µM
N[C@H](CCC(=O)NCC(=O)O)C(=O)O	TDP1 cell CPT inconclusive (no result: HT1080 IDH1KD tx, HT1080-NT tox, IL-1B inflam inh, ELG1 repair inh)
CC(=O)Nc1ccc(C(=O)OCC(=O)N(c2ccccc2)C2CCS(=O)(=O)C2)cc1 (stereo not given)	none
COCCCNC(=O)Cn1c(=O)nc(-c2ccccc2)c2ccccc21	none (no result: HT1080 IDH1KD tx, HT1080-NT tox, IL-1B inflam inh, ELG1 repair inh)
Cc1ccc(S(=O)(=O)N2CCOCC2)cc1C(=O)NCc1cccnc1	none
COc1ccc2[nH]cc(CCNc3nc(-c4ccc(N(C)C)cc4)nc4ccccc34)c2c1	TDP1 cell CPT 15µM, TDP1 cell noCPT 23µM (no result: HT1080 IDH1KD tx, HT1080-NT tox, IL-1B inflam inh, ELG1 repair inh)
COCCn1c(=O)c(-c2cccs2)nc2cnc(Oc3cccc(Cl)c3)nc21	TDP1 cell noCPT inconclusive (no result: HT1080 IDH1KD tx, HT1080-NT tox, IL-1B inflam inh, ELG1 repair inh)
O=C(Nc1ccc(N2CCOCC2)c(Cl)c1)c1ccc2c(c1)OCCO2	TDP1 cell CPT inconclusive, IL-1B inflam inh inconclusive, ELG1 repair inh inconclusive, TDP1 cell noCPT inconclusive
NC(Cc1ccc(Cl)cc1)c1csc(Nc2ccc(C(=O)NCCCO)cn2)n1 (stereo not given)	TDP1 cell CPT inconclusive, HT1080 IDH1KD tx inconclusive, HT1080-NT tox 15µM, TDP1 cell noCPT inconclusive (no result: ELG1 repair inh)
O=C(CCc1ccccc1)NNC(=S)NC(=O)c1ccccc1	TDP1 cell CPT 7.3µM, HT1080 IDH1KD tx 11µM, HT1080-NT tox inconclusive, TDP1 cell noCPT 15µM
Cc1cc(C)n2nc(SCC(=O)NC3CCCCC3C)nc2n1 (stereo not given)	none
CCCCN(C=O)c1c(CC)nc2ccc(C(=O)N(C)Cc3ccco3)cn12	HT1080-NT tox inconclusive (no result: ELG1 repair inh)
Nc1nn(-c2ccccc2)nc1C(=O)OCc1c(F)cccc1Cl	none (no result: HT1080 IDH1KD tx, HT1080-NT tox, IL-1B inflam inh, ELG1 repair inh)
O=C(COC(=O)c1ccccn1)c1ccc([N+](=O)[O-])cc1	TDP1 cell CPT inconclusive
CN(CC(=O)Nc1ccc(Cl)c(C(F)(F)F)c1)C(=O)CCCNC(=O)c1ccc(Cl)cc1	TDP1 cell CPT 21µM, HT1080 IDH1KD tx inconclusive, HT1080-NT tox inconclusive, TDP1 cell noCPT 15µM
Cc1c(NC(=O)c2ccc(-c3ccc([N+](=O)[O-])cc3Cl)o2)c(=O)n(-c2ccccc2)n1C	ELG1 repair inh inconclusive
O=C(NNS(=O)(=O)c1ccc([N+](=O)[O-])cc1)c1cnn(-c2ccccc2)c1-n1cccc1	TDP1 cell CPT 0.46µM, TDP1 cell noCPT 0.46µM
C=CCN1C(=O)C2(OCCO2)c2cc(C)ccc21	none
Cc1cccc(C2c3[nH]c4ccccc4c3CCN2C(=O)c2ccc(=O)[nH]c2)n1 (stereo not given)	none
Cc1ccc(S(=O)(=O)N2CCN(C(=O)c3ccccc3OCc3c(C)noc3C)CC2)cc1	TDP1 cell CPT 18µM, TDP1 cell noCPT inconclusive
CC(=O)c1ccc(S(=O)(=O)N2CCC3(CC2)CC(=O)c2ccccc2O3)cc1	TDP1 cell noCPT inconclusive
COc1ccc(S(=O)(=O)N2CCCCC2)cc1NC(=O)C1CC1(Cl)Cl (stereo not given)	none (no result: ELG1 repair inh)
Cc1ccccc1OCC(=O)Nc1nnc(S(=O)(=O)N(C)c2ccccc2)s1	none (no result: HT1080 IDH1KD tx, HT1080-NT tox, IL-1B inflam inh, ELG1 repair inh)
CCc1nc2c(OCc3ccc(F)cc3)cccn2c1N(C)C(=O)COc1ccccc1	TDP1 cell CPT 21µM, HT1080 IDH1KD tx inconclusive, HT1080-NT tox inconclusive, TDP1 cell noCPT inconclusive (no result: ELG1 repair inh)
O=c1c(CCc2ccccc2)nc2cnc(Nc3ccccc3)nc2n1Cc1cccs1	none (no result: HT1080 IDH1KD tx, HT1080-NT tox, IL-1B inflam inh, ELG1 repair inh)
Cc1cc2nc(-c3cccc(Br)c3)c(CC(C)(C)C)n2c(C)c1Br	TDP1 cell CPT inconclusive (no result: ELG1 repair inh)
Cc1ccc(C2Nc3cccc4cccc(c34)N2)s1	TDP1 cell CPT inconclusive, TDP1 cell noCPT 18µM
COc1cccc(-c2nc(CS(=O)(=O)CC(=O)NCc3ccccc3OC)c(C)o2)c1	TDP1 cell CPT inconclusive, TDP1 cell noCPT 18µM
Cc1onc(-c2ccccc2Cl)c1C(=O)Nc1nnc(-c2ccc(Br)cc2)s1	TDP1 cell CPT 16µM, TDP1 cell noCPT inconclusive
CCn1c(COc2ccc(C)cc2)nnc1SCC(=O)NCc1ccco1	none
CCCCn1c(N)c(NCC)c(=O)[nH]c1=O	TDP1 cell CPT inconclusive, TDP1 cell noCPT 23µM
C[N+](C)(CCCCCI)c1ccc(/C=C/c2nc3ccccc3s2)cc1	TDP1 cell CPT 1µM, TDP1 cell noCPT 0.562µM (no result: HT1080 IDH1KD tx, HT1080-NT tox, IL-1B inflam inh, ELG1 repair inh)
COc1ccc(CCNC(=O)c2ccc(Br)o2)cc1Br	TDP1 cell CPT 23.1µM, TDP1 cell noCPT inconclusive (no result: ELG1 repair inh)
COC(=O)[C@@]1(Cc2ccc(F)cc2)[C@H]2c3cc(C(=O)N4CCCC4)n(Cc4cc(C)n(C)n4)c3C[C@H]2CN1C(=O)c1ccccc1	TDP1 cell CPT 21µM, TDP1 cell noCPT 16µM (no result: ELG1 repair inh)
Cc1cc(NCC(=O)Nc2ccc(C)c(S(=O)(=O)N3CCOCC3)c2)ccc1Br	TDP1 cell CPT inconclusive, TDP1 cell noCPT 18.4µM (no result: ELG1 repair inh)
CCN(CC)S(=O)(=O)c1ccc(NC2c3ccccc3C(=O)N2Cc2ccco2)cc1 (stereo not given)	TDP1 cell CPT 21µM, ELG1 repair inh inconclusive, TDP1 cell noCPT 12µM

Screening results (PubChem BioAssay)
